Records with an inconclusive call do not appear. Calls of active or inactive are those of the source. Unless noted, calls come from the whole dose curve; as a rule, active = well fitted curve in the direction sought with a large enough effect in the repeat runs; inconclusive = weak or mixed curves; inactive = no such curve, though single readings can be large; an effect the other way counts as inactive or inconclusive.
Tests used:
[1] = target: Estrogen receptor beta (Homo sapiens) (UniProt Q92731); experiment: qHTS assay to identify small molecule antagonists of the estrogen receptor beta (ER-beta) signaling pathway (AID 1259378; active = well fitted inhibition curve with a large enough effect in the signal ratio in the repeat runs, not every such curve was filed as active; the % refers to the signal ratio; note: potency is the fitted concentration of half-maximal effect)
Estrogen receptor beta (Homo sapiens), sequence (Q92731 whole entry, looked up): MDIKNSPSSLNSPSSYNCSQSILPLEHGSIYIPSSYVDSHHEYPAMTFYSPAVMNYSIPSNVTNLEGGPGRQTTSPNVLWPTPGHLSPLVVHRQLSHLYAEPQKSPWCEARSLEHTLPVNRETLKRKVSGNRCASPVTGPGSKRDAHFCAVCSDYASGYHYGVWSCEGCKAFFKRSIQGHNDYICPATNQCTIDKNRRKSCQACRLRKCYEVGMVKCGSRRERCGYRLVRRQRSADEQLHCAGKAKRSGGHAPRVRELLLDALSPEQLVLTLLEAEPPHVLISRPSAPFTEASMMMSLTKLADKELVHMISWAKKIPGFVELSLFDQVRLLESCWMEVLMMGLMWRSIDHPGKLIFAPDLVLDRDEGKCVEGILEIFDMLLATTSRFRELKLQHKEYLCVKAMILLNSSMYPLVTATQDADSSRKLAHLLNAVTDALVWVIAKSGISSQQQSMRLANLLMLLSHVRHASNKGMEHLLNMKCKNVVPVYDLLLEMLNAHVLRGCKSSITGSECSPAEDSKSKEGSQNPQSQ
How it was run: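 ER-beta-UAS-bla HEK293T cells in 2% charcoal-stripped FBS medium treated with compound plus 1nM final 17-beta-estradiol for 16 hr at 37C. Beta-lactamase reporter read by FRET substrate fluorescence after 2 hours at room temperature.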

[2] = qHTS assay to identify small molecule antagonists of the estrogen receptor beta (ER-beta) signaling pathway - cell viability counter screen (AID 1259382); note: nearly all actives have a fitted effect of over 55% in size; note: potency is the fitted concentration of half-maximal effect
How it was run: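 Cytotoxicity counter screen multiplexed with the beta-lactamase antagonist assay: GripTite HEK293T ER-beta-bla cells were treated 16 hr with test chemicals in the presence of 1nM 17-beta-estradiol, and viability was measured by CellTiter-Glo.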

[3] = qHTS assay to identify small molecule agonists or antagonists of the thyroid stimulating hormone receptor (TSHR) signaling pathway - wild type cell line counter screen (AID 1259384; calls by dose curve)
How it was run: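 Wild-type Hek293 cells, 800/well, 18 h at 37C, then compound with Ro20-1724 for 30 min RT. cAMP by HTRF (cAMP-d2/anti-cAMP cryptate), 1 h RT, fluorescence read. 15 concentrations, triplicates.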

[4] = target: Thyrotropin receptor (Homo sapiens) (UniProt P16473); experiment: qHTS assay to identify small molecule antagonists of the thyroid stimulating hormone receptor (TSHR) signaling pathway (AID 1259385; calls by dose curve; note: nearly all actives have a fitted effect of over 20% in size)
Thyrotropin receptor (Homo sapiens), sequence (P16473 whole entry, looked up): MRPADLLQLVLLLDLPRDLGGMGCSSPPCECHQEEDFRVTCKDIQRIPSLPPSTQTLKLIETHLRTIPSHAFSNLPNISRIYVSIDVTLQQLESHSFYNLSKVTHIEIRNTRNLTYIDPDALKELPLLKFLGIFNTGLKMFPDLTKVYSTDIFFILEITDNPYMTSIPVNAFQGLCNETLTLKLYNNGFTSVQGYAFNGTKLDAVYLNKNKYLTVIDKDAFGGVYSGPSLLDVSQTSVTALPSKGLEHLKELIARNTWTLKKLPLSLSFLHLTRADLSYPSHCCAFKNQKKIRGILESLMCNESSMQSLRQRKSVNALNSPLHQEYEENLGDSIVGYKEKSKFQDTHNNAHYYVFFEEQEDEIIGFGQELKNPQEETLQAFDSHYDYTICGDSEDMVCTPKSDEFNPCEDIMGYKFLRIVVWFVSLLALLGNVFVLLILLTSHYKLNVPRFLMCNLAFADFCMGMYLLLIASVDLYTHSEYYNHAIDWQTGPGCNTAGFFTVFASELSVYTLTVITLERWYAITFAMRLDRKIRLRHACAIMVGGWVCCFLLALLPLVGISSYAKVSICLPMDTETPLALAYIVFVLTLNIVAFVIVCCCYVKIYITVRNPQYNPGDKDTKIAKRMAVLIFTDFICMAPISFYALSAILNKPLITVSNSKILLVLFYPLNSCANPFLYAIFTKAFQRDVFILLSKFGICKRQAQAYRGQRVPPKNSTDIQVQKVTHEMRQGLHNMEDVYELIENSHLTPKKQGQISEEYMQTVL
How it was run: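 TSHR-HEK293 cells (800/well) plated 18 h, then compounds with Ro20-1724 and TSH at 1.5 ng/mL final, 30 min at room temperature. cAMP quantified by HTRF (cAMP-d2/anti-cAMP-cryptate, 1 h); 15 concentrations in triplicate.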

[5] = qHTS assay to identify small molecule antagonists of the TGF-beta/Smad signaling pathway - cell viability counter screen (AID 1346824); note: nearly all actives have a fitted effect of over 50% in size; note: potency is the fitted concentration of half-maximal effect
How it was run: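 SBE-bla HEK 293T cells, incubated overnight, then compound plus 0.25 ng/mL TGF-beta1 (stock added) for 5 hr at 37 C. Viability was read in the same wells by CellTiter-Glo luminescence after 30 min at room temperature.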

[6] = qHTS assay to identify small molecule agonists of the TGF-beta/Smad signaling pathway - cell viability counter screen (AID 1346829); note: nearly all actives have a fitted effect of over 45% in size; note: potency is the fitted concentration of half-maximal effect
How it was run: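 Tox21 qHTS format: SBE-bla HEK 293T cells treated with DMSO-dissolved compounds for 5 hr; CellTiter-Glo luminescence after 30 min at room temperature.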

[7] = qHTS assay to identify small molecule agonists of the TGF-beta/Smad signaling pathway (AID 1346859; active = well fitted activation curve with a large enough effect in the signal ratio in the repeat runs, not every such curve was filed as active; the % refers to the signal ratio; note: series mostly up to about 77 µM)
How it was run: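 Beta-lactamase reporter activity downstream of Smad binding elements was measured in stably transfected HEK 293T cells; compounds were incubated for 5 hr, substrate for 2 hr at room temperature.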

[8] = target: Thyrotropin-releasing hormone receptor (Homo sapiens) (UniProt P34981); experiment: qHTS assay to identify small molecule antagonists of the thyrotropin-releasing hormone receptor (TRHR) signaling pathway (AID 1346877; active = well fitted inhibition curve with a large enough effect in the repeat runs, not every such curve was filed as active; note: potency is the fitted concentration of half-maximal effect)
Thyrotropin-releasing hormone receptor (Homo sapiens), sequence (P34981 whole entry, looked up): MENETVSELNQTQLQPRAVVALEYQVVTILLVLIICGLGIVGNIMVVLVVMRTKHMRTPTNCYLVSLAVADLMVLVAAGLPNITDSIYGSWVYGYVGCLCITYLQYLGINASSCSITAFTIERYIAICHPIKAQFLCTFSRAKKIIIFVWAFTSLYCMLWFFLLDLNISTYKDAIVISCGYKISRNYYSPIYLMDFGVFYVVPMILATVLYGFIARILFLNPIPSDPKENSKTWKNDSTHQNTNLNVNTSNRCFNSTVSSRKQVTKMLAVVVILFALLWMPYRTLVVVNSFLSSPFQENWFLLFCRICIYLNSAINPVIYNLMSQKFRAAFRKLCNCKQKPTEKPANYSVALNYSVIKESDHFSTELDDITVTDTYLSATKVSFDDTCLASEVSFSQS
How it was run: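 Antagonism is measured as suppression of the calcium response to 1 nM TRH in TRHR-HEK293 cells that have been dye-loaded for 2 h at 37 °C after overnight plating. Each compound is tested at 15 concentrations in triplicate.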

[9] = target: Thyrotropin-releasing hormone receptor (Homo sapiens) (UniProt P34981); experiment: qHTS assay to identify small molecule agonists of the thyrotropin-releasing hormone receptor (TRHR) signaling pathway (AID 1346891; calls by dose curve;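 note: HEK293 cells expressing TRHR with calcium dye readout; series mostly up to about 58 µM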)
How it was run: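 Overnight-plated (18 h, 37 °C, 5% CO2) TRHR-Hek293 cells; 2 h calcium dye at 37 °C; compound in DMSO; 3-min kinetic fluorescence read.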

[10] = Human pregnane X receptor (PXR) small molecule agonists, qHTS cell viability counter screen (AID 1346977); note: nearly all actives have a fitted effect of over 50% in size; note: potency is the fitted concentration of half-maximal effect
How it was run: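 After a 5hr pre-incubation, PXR-Luc HepG2 cells received compounds plus positive control in DMSO and were kept 24hr at 37C. Cell viability was quantified by fluorescence from CellTiter-Fluor added for the final hour.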

[11] = qHTS assay to identify small molecule agonists of the androgen receptor (AR) signaling pathway in the presence of an antagonist - cell viability counter screen (AID 1259379); note: nearly all actives have a fitted effect of over 25% in size; note: potency is the fitted concentration of half-maximal effect
How it was run: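 Cytotoxicity is assessed by CellTiter-Fluor in MDA-kb2 cells carrying an MMTV-driven luciferase reporter. Cells receive 3.0uM nilutamide plus compounds at 15 concentrations and incubate 16 hr at 37C without CO2 before fluorescence reading.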

[12] = target: Estrogen receptor (Homo sapiens) (UniProt P03372); experiment: qHTS assay to identify small molecule agonists of the estrogen receptor alpha (ER-alpha) signaling pathway in the presence of an antagonist (AID 1259383; calls by dose curve; note: top concentration of the series differs between compounds; nearly all actives have a fitted effect of over 15% in size)
Estrogen receptor (Homo sapiens), sequence (P03372 whole entry, looked up): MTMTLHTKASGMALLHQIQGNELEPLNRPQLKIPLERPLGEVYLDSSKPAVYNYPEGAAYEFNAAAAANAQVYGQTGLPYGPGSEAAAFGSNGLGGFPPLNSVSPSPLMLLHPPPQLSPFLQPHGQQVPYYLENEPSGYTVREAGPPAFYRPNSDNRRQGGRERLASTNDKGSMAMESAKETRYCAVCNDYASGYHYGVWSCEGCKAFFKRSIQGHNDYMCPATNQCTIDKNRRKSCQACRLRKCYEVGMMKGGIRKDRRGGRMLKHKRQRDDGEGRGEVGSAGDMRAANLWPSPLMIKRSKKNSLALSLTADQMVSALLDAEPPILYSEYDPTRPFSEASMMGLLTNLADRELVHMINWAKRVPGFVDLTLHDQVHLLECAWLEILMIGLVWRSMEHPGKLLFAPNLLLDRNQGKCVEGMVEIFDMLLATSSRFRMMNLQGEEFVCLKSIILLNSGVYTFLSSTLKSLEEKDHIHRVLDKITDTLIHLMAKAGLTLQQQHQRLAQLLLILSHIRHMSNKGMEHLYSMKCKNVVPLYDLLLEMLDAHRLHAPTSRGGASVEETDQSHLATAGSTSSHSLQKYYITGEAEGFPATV
How it was run: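 Agonist-mode confirmation in the presence of the ER antagonist ICI-182,780 at 10.0nM final. Breast-derived VM7Luc4E2 reporter cells were exposed to compounds for 22hr, and ERE-driven luciferase was quantified by luminescence.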

[13] = qHTS assay to identify small molecule agonists of the estrogen receptor alpha (ER-alpha) signaling pathway in the presence of an antagonist - cell viability counter screen (AID 1259386);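 note: cells exposed to compounds for 22 h at 37 °C before the viability read; nearly all actives have a fitted effect of over 30% in size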; note: potency is the fitted concentration of half-maximal effect
How it was run: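 Cytotoxicity was measured in parallel with the ERE-luciferase agonist screen, in the same wells. The cells were VM7Luc4E2, which endogenously express ER-alpha, and treatment was with compounds plus 10.0nM ICI-182,780 for 22hr.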

[14] = target: Progesterone receptor (Homo sapiens) (UniProt P06401); experiment: qHTS assay to identify small molecule agonists of the progesterone receptor (PR) signaling pathway (AID 1346784; calls by dose curve; note: nearly all actives have a fitted effect of over 30% in size)
Progesterone receptor (Homo sapiens), sequence (P06401 whole entry, looked up): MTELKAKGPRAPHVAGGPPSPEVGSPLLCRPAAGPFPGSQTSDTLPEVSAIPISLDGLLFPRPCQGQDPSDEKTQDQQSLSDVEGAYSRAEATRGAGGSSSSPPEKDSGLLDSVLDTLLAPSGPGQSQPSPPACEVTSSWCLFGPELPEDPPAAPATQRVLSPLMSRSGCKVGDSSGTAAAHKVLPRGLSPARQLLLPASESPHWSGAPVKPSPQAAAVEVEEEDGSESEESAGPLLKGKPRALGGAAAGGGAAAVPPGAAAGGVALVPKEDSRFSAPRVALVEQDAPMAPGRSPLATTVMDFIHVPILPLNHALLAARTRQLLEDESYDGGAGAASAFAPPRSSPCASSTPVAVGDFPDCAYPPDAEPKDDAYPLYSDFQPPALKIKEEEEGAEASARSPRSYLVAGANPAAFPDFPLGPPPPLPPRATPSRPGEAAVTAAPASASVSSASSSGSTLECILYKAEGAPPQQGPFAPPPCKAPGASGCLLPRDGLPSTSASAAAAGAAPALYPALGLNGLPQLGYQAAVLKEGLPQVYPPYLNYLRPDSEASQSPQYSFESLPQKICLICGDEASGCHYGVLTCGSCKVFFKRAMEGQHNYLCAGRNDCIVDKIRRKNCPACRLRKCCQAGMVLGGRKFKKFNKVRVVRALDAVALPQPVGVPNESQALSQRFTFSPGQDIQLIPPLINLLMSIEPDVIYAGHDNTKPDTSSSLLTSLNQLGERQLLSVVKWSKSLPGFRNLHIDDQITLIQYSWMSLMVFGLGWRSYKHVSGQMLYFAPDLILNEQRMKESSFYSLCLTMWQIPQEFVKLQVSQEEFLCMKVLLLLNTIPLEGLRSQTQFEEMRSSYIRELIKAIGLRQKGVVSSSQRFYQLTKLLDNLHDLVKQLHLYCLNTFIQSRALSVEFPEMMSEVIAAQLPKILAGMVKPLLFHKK
How it was run: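 Seed PR-UAS-bla HEK 293T cells (2% charcoal-stripped FBS), incubate 6 hr at 37C; add compounds in DMSO, 16 hr at 37C; add LiveBLAzer B/G substrate, 2 hr RT; read fluorescence intensity.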

[15] = target: Progesterone receptor (Homo sapiens) (UniProt P06401); experiment: qHTS assay to identify small molecule antagonists of the progesterone receptor (PR) signaling pathway (AID 1346795; active = well fitted inhibition curve with a large enough effect in the signal ratio in the repeat runs, not every such curve was filed as active; the % refers to the signal ratio; note: potency is the fitted concentration of half-maximal effect)
How it was run: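 Screening used a GripTite HEK293T line with PR-responsive UAS-beta-lactamase. Cells were challenged with compound in the presence of 1 nM R5020 final for 16 hr at 37C; B/G FRET substrate, 2 hr room temperature, fluorescence.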

[16] = qHTS assay to identify small molecule antagonists of the progesterone receptor (PR) signaling pathway - cell viability counter screen (AID 1346798); note: nearly all actives have a fitted effect of over 50% in size; note: potency is the fitted concentration of half-maximal effect
How it was run: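 Measures cytotoxicity in parallel with the PR antagonist reporter read: HEK293T PR-UAS-bla cells get compound and R5020 for 16 hr, and remaining viable cells are quantified by CellTiter-Glo luminescence.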

[17] = qHTS assay to identify small molecule agonists of the progesterone receptor (PR) signaling pathway - cell viability counter screen (AID 1346799; calls by dose curve; note: nearly all actives have a fitted effect of over 45% in size; note: potency is the fitted concentration of half-maximal effect)
How it was run: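 Using the same plates as the PR reporter screen, HEK293T PR-UAS-bla cells received compounds for 16 hr at 37C and were then lysed with CellTiter-Glo; luminescence was read 30 min later at room temperature.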

[18] = Caspase-3/7 induction in HepG2 cells by small molecules, qHTS assay (AID 1346978); note: nearly all actives have a fitted effect of over 15% in size; note: potency is the fitted concentration of half-maximal effect
How it was run: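 Wild-type HepG2 cells, 2,000/well, settled 5 hr at 37 C and 5% CO2, then compound-treated for 17 hr; caspase-3/7 activity read by luminescent Caspase-Glo 3/7 after 30 min at room temperature.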

[19] = qHTS assay to identify small molecule agonists of the estrogen receptor beta (ER-beta) signaling pathway - cell viability counter screen (AID 1259380); note: nearly all actives have a fitted effect of over 30% in size; note: potency is the fitted concentration of half-maximal effect
How it was run: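 Cytotoxicity is measured in parallel with the reporter screen: after 16 hr compound exposure at 37C and a 2 hr LiveBLAzer step, CellTiter-Glo is added to the same ER-beta-UAS-bla HEK293T wells and luminescence read after 30 min.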

[20] = target: Androgen receptor (Homo sapiens) (UniProt P10275); experiment: qHTS assay to identify small molecule agonists of the androgen receptor (AR) signaling pathway in the presence of an antagonist (AID 1259381; calls by dose curve; note: nearly all actives have a fitted effect of over 15% in size; note: potency is the fitted concentration of half-maximal effect)
Androgen receptor (Homo sapiens), sequence (P10275 whole entry, looked up): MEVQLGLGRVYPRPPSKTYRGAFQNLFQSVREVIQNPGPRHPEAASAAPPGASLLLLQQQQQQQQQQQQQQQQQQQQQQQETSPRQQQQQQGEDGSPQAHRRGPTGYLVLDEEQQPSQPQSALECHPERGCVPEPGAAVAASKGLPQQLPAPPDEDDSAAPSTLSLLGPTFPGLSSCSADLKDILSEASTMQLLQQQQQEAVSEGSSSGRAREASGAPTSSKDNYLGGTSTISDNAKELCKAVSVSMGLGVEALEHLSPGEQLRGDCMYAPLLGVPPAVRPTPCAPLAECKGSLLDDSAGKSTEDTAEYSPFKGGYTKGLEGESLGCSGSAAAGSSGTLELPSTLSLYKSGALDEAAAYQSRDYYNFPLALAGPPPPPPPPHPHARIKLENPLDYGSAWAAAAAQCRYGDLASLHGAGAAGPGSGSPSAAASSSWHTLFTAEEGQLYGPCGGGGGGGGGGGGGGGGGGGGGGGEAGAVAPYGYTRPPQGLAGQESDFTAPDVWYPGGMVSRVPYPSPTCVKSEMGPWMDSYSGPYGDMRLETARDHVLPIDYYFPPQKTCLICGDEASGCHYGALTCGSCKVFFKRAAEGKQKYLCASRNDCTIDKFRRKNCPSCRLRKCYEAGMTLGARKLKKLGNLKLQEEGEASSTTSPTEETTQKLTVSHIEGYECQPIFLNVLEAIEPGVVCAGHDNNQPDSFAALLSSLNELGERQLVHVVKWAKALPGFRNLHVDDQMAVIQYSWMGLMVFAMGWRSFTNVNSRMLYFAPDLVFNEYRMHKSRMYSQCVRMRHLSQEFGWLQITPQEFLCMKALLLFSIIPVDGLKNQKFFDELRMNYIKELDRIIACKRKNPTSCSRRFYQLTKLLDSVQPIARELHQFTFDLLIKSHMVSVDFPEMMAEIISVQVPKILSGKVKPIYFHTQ
How it was run: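 Agonist-mode confirmation screen: human MDA-kb2 cells stably expressing luciferase under an MMTV promoter bearing AR and GR response elements, co-treated with 3.0uM nilutamide (final). Luminescence measured after 16hr compound incubation.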
% is set by controls: 0 for no effect and ±100 for the full control effect.

CCCOCC(=Nc1ccc(Cl)cc1C(F)(F)F)n1ccnc1
inactive: outcome [3] | Potency [4] | Potency [5] | Potency [6] | outcome [7] | Potency [8] | Potency [9]
active: Potency [1] 17.2 µM | Potency [2] 61.1 µM | Potency [10] 61.1 µM

c1ccc2c(c1)[nH]c1cnccc12
active: Potency [15] 27.3 µM
inactive: Potency [1] | Potency [11] | Potency [2] | Potency [12] | outcome [3] | Potency [13] | Potency [14] | Potency [16] | Potency [17] | Potency [5] | Potency [6] | outcome [7] | Potency [8] | Potency [9] | Potency [10] | Potency [18]

O=C1C=CC(=O)c2ccccc21
inactive: Potency [20] | Potency [12] | Potency [14] | Potency [15] | Potency [16] | Potency [17] | Potency [9] | Potency [18]
active: Potency [11] 43.3 µM | Potency [19] 21.7 µM | Potency [2] 27.3 µM | Potency [13] 30.6 µM | Potency [5] 24.5 µM | Potency [6] 49 µM | Potency [8] 21.3 µM | Potency [10] 48.6 µM

CC(C)(C)OO
inactive: Potency [11] | Potency [19] | Potency [20] | Potency [2] | outcome [3] | Potency [4] | Potency [13] | Potency [14] | Potency [15] | Potency [16] | Potency [17] | Potency [5] | Potency [6] | outcome [7] | Potency [8] | Potency [9] | Potency [10] | Potency [18]

Oc1cc(Cl)c(Cl)c(Cl)c1
active: Potency [1] 14.6 µM | Potency [19] 25.9 µM | Potency [15] 13 µM | Potency [10] 51.7 µM
inactive: Potency [12] | outcome [3] | Potency [16] | outcome [7] | Potency [8] | Potency [9] | Potency [18]

CC(C)(c1ccc(O)c(-c2ccccc2)c1)c1ccc(O)c(-c2ccccc2)c1
inactive: Potency [20] | Potency [12] | Potency [8] | Potency [9]
active: Potency [11] 54.5 µM | Potency [19] 27.3 µM | Potency [2] 27.3 µM | Potency [13] 61.1 µM | Potency [17] 30.6 µM | Potency [6] 34.7 µM | Potency [10] 30.6 µM

COP(=O)(CCC(=O)NCO)OC
inactive: Potency [11] | Potency [19] | Potency [20] | Potency [2] | Potency [12] | outcome [3] | Potency [4] | Potency [13] | Potency [15] | Potency [17] | Potency [5] | Potency [6] | Potency [8] | Potency [9] | Potency [10]

SCc1ccco1
inactive: Potency [11] | Potency [19] | Potency [20] | Potency [2] | Potency [12] | outcome [3] | Potency [4] | Potency [13] | Potency [14] | Potency [15] | Potency [16] | Potency [17] | Potency [5] | Potency [6] | outcome [7] | Potency [8] | Potency [9] | Potency [10] | Potency [18]

CNC(C)Cc1ccc2c(c1)OCO2 (configuration not stated)
active: Potency [15] 75.1 µM | Potency [16] 66.9 µM
inactive: Potency [11] | Potency [19] | Potency [20] | Potency [2] | Potency [12] | outcome [3] | Potency [4] | Potency [13] | Potency [14] | Potency [17] | Potency [5] | Potency [6] | outcome [7] | Potency [8] | Potency [9]

COCC(=O)N(c1c(C)cccc1C)[C@H](C)C(=O)OC
inactive: Potency [1] | Potency [11] | Potency [2] | Potency [12] | outcome [3] | Potency [13] | Potency [14] | Potency [15] | Potency [16] | Potency [17] | Potency [6] | Potency [8] | Potency [9] | Potency [10] | Potency [18]

CC1(c2ccc(Oc3ccccc3)cc2)OC(=O)N(Nc2ccccc2)C1=O (configuration not stated)
inactive: Potency [2] | Potency [12] | Potency [6] | outcome [7] | Potency [8] | Potency [9]
active: Potency [1] 10.9 µM | Potency [11] 24.5 µM | Potency [13] 30.8 µM | Potency [10] 27.5 µM

CCCCCCCCCCCCCN1CC(C)OC(C)C1 (configuration not stated)
inactive: Potency [1] | Potency [11] | Potency [2] | Potency [12] | outcome [3] | Potency [4] | Potency [13] | Potency [15] | Potency [16] | Potency [17] | Potency [6] | outcome [7] | Potency [8] | Potency [9] | Potency [10] | Potency [18]

CC1(C)CC/C(=C/c2ccc(Cl)cc2)C1(O)Cn1cncn1 (configuration not stated)
inactive: Potency [11] | Potency [2] | Potency [12] | outcome [3] | Potency [13] | Potency [5] | Potency [6] | Potency [8] | Potency [9] | Potency [10] | Potency [18]
active: Potency [19] 6.08 µM | Potency [20] 17.1 µM

FC(F)(F)c1cccc(C2=CCN(CCc3ccc4ccccc4c3)CC2)c1
inactive: Potency [1] | Potency [11] | Potency [13] | Potency [15] | Potency [16] | Potency [17] | Potency [5] | Potency [6] | Potency [8] | Potency [9] | Potency [10] | Potency [18]

CC(C)OS(C)(=O)=O
inactive: Potency [1] | Potency [11] | Potency [12] | Potency [4] | Potency [13] | Potency [14] | Potency [15] | Potency [16] | Potency [17] | Potency [5] | Potency [6] | outcome [7] | Potency [8] | Potency [9] | Potency [10] | Potency [18]

[Cl][Sn]([c]1ccccc1)([c]1ccccc1)[c]1ccccc1
inactive: activation [20] -10.8% [at 19 µM] | activation [12] -14.6% [at 19 µM] | cAMP activity change [3] 23.5% [at 18.9 µM]
active: Potency [11] 1.16 µM | Potency [19] 0.82 µM | Potency [2] 0.82 µM | Potency [13] 11.6 µM | Potency [16] 1.3 µM | Potency [17] 1.64 µM | Potency [5] 2.61 µM | Potency [6] 2.61 µM | Potency [10] 1.03 µM | Potency [18] 1.46 µM

CC(C)[C@H](C(=O)O[C@H](C#N)c1cccc(Oc2ccccc2)c1)c1ccc(Cl)cc1
inactive: Potency [1] | Potency [11] | Potency [2] | outcome [3] | Potency [4] | Potency [13] | Potency [5] | Potency [10]

— PubChem BioAssay (Tox21)
